Test systems include T-47D breast; BT-549 breast; MDA-MB-435 melanoma; SW-620 colon; MCF7 breast; HCT-116 colon; HCC-2998 colon; KM12 colon.
Common to all, as to assay: NCI-60 one-dose screen, 48 h (100 = growth as untreated, 0 = no growth, -100 = all killed)
Holding throughout (conditions): 10 µM unless noted

This is part of a sample that, as a whole, favours compounds with a hit. Of some 83,000 tested, about 20% had one in any assay.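 Interpretation: 100, growth as untreated; towards 0, rising growth inhibition; 0, no net growth; 0 to -100, cell death. Compounds scoring below 10 were considered active.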 Unmarked numbers belong to inactive results. Activity calls are given as the source filed them.

Regarding `COc1ccccc1CNc1c2ccccc2nc2ccccc12`, the growth in the experiment on T-47D breast was 46.2%; in the experiment on BT-549 breast, 77%; in the experiment on MDA-MB-435 melanoma it was 42.6%; in the experiment with SW-620 colon it was 22.1%; in the experiment with MCF7 breast it was 16.8%; in the experiment with HCT-116 colon, 12.7%. In addition, the growth with HCC-2998 colon is 38.8%; in the experiment on KM12 colon, 32.9%.

As to `CCOC(=O)c1cc(C)n(-c2ccc(C(=O)O)cc2)c1C`, the growth in the experiment on T-47D breast is 102%; in the experiment on BT-549 breast it was 76.1%; in the experiment with MDA-MB-435 melanoma, 107%; in the experiment on SW-620 colon, 64.4%; in the experiment on MCF7 breast, 67.1%; in the experiment on HCT-116 colon, 67.5%. Besides, the growth was 133% with HCC-2998 colon and 95.3% with KM12 colon.

As to `COc1ccc(\C=N/N=C(N)/C(N)=N\N=C/c2ccc(OC)cc2)cc1`, the growth is 90.3% in the experiment with T-47D breast; 116% in the experiment with BT-549 breast; 107% in the experiment on MDA-MB-435 melanoma; 103% with SW-620 colon; 104% in the experiment on MCF7 breast; 113% in the experiment with HCT-116 colon. Further, the growth in the experiment with HCC-2998 colon and in the experiment with KM12 colon was 110% each time.

Consider `O=C(CSC(=S)n1cnnc1)NC(=O)c1ccccc1`, for which the growth in the experiment with T-47D breast is 100%; in the experiment on BT-549 breast, 102%; in the experiment on MDA-MB-435 melanoma, 113%; with SW-620 colon, 103%; in the experiment on MCF7 breast, 99.3%; in the experiment on HCT-116 colon it was 112%. For the same compound, the values for the growth with HCC-2998 colon and in the experiment with KM12 colon were 104% and 103%, respectively.

For `CC1(C)CC(=O)C2=C(C1)N(c1ccc(OC(F)(F)F)cc1)C(N)=C(C#N)C2c1ccc(Br)cc1F` (stereo not given), the growth was 78.9% in the experiment on T-47D breast; 69.1% in the experiment on BT-549 breast; 93.1% in the experiment with MDA-MB-435 melanoma; 69.9% with SW-620 colon; 83.3% with MCF7 breast; 46.7% in the experiment with HCT-116 colon. Further, the growth with HCC-2998 colon was 88.4%; in the experiment with KM12 colon it was 89.5%.

Consider `COCCn1cc(-c2csc(-c3cn(C)c4ccc(Br)cc34)n2)c2cccnc21`, for which the growth in the experiment with T-47D breast was 17.6%; in the experiment with BT-549 breast, 64.6%; in the experiment with MDA-MB-435 melanoma, 61.2%; in the experiment on SW-620 colon, 21.9%; with MCF7 breast, 50.2%; in the experiment on HCT-116 colon it was 49.2%. The growth in the experiment with HCC-2998 colon was 25.7%; in the experiment on KM12 colon, 23.8%.

In the case of `Clc1ccc2c(c1)C(c1c[nH]c3ccccc13)(c1c[nH]c3ccccc13)CCO2`, the growth was -3.57% (active) with T-47D breast; 77.2% with BT-549 breast; 94.9% in the experiment with MDA-MB-435 melanoma; 87.4% in the experiment on SW-620 colon; 103% in the experiment with MCF7 breast; 56.5% in the experiment on HCT-116 colon. Besides, the growth in the experiment on HCC-2998 colon is 112%; in the experiment on KM12 colon, 78.2%.

`O=C(/C=C/c1cn(-c2ccccc2)nc1-c1ccc(Cl)cc1)c1ccc(F)cc1`: the growth with T-47D breast is 38.9%; with BT-549 breast, 96%; in the experiment with MDA-MB-435 melanoma, 326%; in the experiment on SW-620 colon, 75.4%; in the experiment on MCF7 breast it was 41.8%; in the experiment on HCT-116 colon, 41.1%. Also, the growth with HCC-2998 colon is 186%; in the experiment with KM12 colon, 63.8%.

Take `O=C(/C=C/c1ccccc1)Nc1ncc(Cc2ccccc2Cl)s1`: the growth is 21.1% in the experiment with T-47D breast; 55.2% in the experiment with BT-549 breast; -44.4% (active) in the experiment on MDA-MB-435 melanoma; 31.4% in the experiment with SW-620 colon; 18.9% with MCF7 breast; 16% in the experiment with HCT-116 colon. Further, the growth in the experiment with HCC-2998 colon was 35.4%; in the experiment on KM12 colon, 14%.

As to `Nc1cnc(C(=O)NNc2nc3cc(F)ccc3n3cccc23)cn1`, the growth is 35.5% in the experiment on T-47D breast; 52.9% with BT-549 breast; 38.9% in the experiment on MDA-MB-435 melanoma; 36% in the experiment with SW-620 colon; 16.6% in the experiment with MCF7 breast; 36% in the experiment on HCT-116 colon. Also, the growth in the experiment on HCC-2998 colon was 48.4%; in the experiment on KM12 colon, 24.7%.

On to `N#CSCC1CC(O)(c2ccccc2)CC(c2ccc(F)cc2)O1` (stereo not given), for which the growth was 12.5% with T-47D breast; -9.66% (active) with BT-549 breast; 0.665% (active) in the experiment on MDA-MB-435 melanoma; -58.8% (active) with SW-620 colon; -17% (active) in the experiment on MCF7 breast; -60.4% (active) in the experiment with HCT-116 colon. The growth in the experiment with HCC-2998 colon is 72%; in the experiment on KM12 colon it was -49.3% (active).

In the case of `Cc1ccc(Nn2c(SCC(=O)Nc3nc(-c4ccccc4)cs3)nc(C)c2C)cc1`, the growth is -2.45% (active) in the experiment with T-47D breast; 63.5% with BT-549 breast; 76.7% with MDA-MB-435 melanoma; 98.8% in the experiment on SW-620 colon; 28.5% in the experiment on MCF7 breast; 40.2% in the experiment on HCT-116 colon. In addition, the results for the growth in the experiment with HCC-2998 colon and in the experiment with KM12 colon were 92% and 82.9%, respectively.

Turning to `C1CN(SSN2CCOCC2)CCO1`, the growth with T-47D breast was -24.8% [100 µM] (active); with BT-549 breast it was -90% [100 µM] (active); in the experiment with MDA-MB-435 melanoma it was 0.278% [100 µM] (active); in the experiment on SW-620 colon, -56.4% [100 µM] (active); in the experiment on MCF7 breast, 22.1% [100 µM]; in the experiment on HCT-116 colon it was -75.5% [100 µM] (active). Moreover, the growth is 90.7% [100 µM] with HCC-2998 colon and 2.07% [100 µM] (active) with KM12 colon.

Take `NC(=O)C(=O)c1ccccc1NC=O`: the growth is 106% in the experiment on T-47D breast; 107% in the experiment on BT-549 breast; 101% with MDA-MB-435 melanoma; 101% with SW-620 colon; 99.5% in the experiment with MCF7 breast; 93.1% in the experiment on HCT-116 colon. In addition, the growth was 107% with HCC-2998 colon and 98.6% in the experiment with KM12 colon.

On to `COc1ccc(-c2nn(-c3cccc(Cl)c3)cc2-c2cc(-c3ccc(Br)cc3)nc(N)n2)cc1`, for which the growth in the experiment with T-47D breast is 66.2%; in the experiment with BT-549 breast, 114%; in the experiment on MDA-MB-435 melanoma it was 99.6%; in the experiment on SW-620 colon, 100%; in the experiment on MCF7 breast it was 57.4%; in the experiment with HCT-116 colon, 91.5%. The growth was 104% with HCC-2998 colon and 93.4% with KM12 colon.

The values are drawn from PubChem BioAssay (NCI).
